# Assay results as given in PubChem BioAssay (NCI).
# The panel holds about 79,000 compounds, 15% with a hit somewhere; the sample as a whole holds those more often. A number with no mark means an inactive call. The source made the active and inactive calls. No stated cut-off is given here; in the data, active means growth inhibition above about 70%; inactive means the rest.
# Experiments:
# [1] = NCI Yeast Anticancer Drug Screen. Data for the wt2 strain (AID 169);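 further: 0% = growth of vehicle-treated yeast cultures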; conditions: S. cerevisiae wt2 strain growth inhibition, stronger effect = higher value
# Outline: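 Inhibition of yeast growth was determined after compound treatment, normalised to controls receiving only vehicle.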
# [2] = NCI Yeast Anticancer Drug Screen. Data for the mlh1 strain (AID 171);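 further: 0% = growth of vehicle-treated control cultures of the same strain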; conditions: S. cerevisiae mlh1 strain growth inhibition, stronger effect = higher value
# Outline: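 Vehicle-normalised growth inhibition of a repair- or checkpoint-altered yeast strain following compound treatment.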
# [3] = NCI Yeast Anticancer Drug Screen. Data for the sgs1 strain (AID 173);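 further: 0% = growth of vehicle-only control cultures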; conditions: S. cerevisiae sgs1 mutant, stronger effect = higher value
# Outline: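 Screen format: yeast with repair or checkpoint alterations, compound exposure, growth read relative to vehicle.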
# [4] = NCI Yeast Anticancer Drug Screen. Data for the mlh1 rad18 strain (AID 175); conditions: S. cerevisiae mlh1 rad18 strain growth inhibition, stronger effect = higher value
# Outline: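 Vehicle-treated cultures served as the reference for growth inhibition in a yeast strain carrying DNA damage repair alterations exposed to each compound.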
# [5] = NCI Yeast Anticancer Drug Screen. Data for the rad18 strain (AID 177); conditions: S. cerevisiae rad18 mutant growth inhibition, stronger effect = higher value
# Outline: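 Test articles were incubated with altered yeast defective in DNA damage repair. Results are given as inhibition of growth versus vehicle.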
# [6] = NCI Yeast Anticancer Drug Screen. Data for the rad52 strain (AID 147);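 further: 0% = growth of vehicle-treated control cultures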; conditions: S. cerevisiae rad52 mutant growth inhibition, stronger effect = higher value
# Outline: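 Vehicle-treated cultures served as the reference for growth inhibition of compound-exposed yeast bearing a DNA repair mutation.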
# [7] = NCI Yeast Anticancer Drug Screen. Data for the wt1 strain (AID 149);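 further: 0% = growth of vehicle-treated wt1 cultures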; conditions: S. cerevisiae wt1 strain (SPY 50644) growth inhibition, stronger effect = higher value
# Outline: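 wt1 strain grown with compound or vehicle; inhibition taken from the growth difference.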
# [8] = NCI Yeast Anticancer Drug Screen. Data for the rad50EPP+ strain (AID 151);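 further: 0% = growth of vehicle-treated control cultures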; conditions: S. cerevisiae rad50 mutant strain, stronger effect = higher value
# Outline: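 In this screen, rad50EPP+ yeast were exposed to compounds. Growth inhibition was scored against vehicle-treated controls.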
# [9] = NCI Yeast Anticancer Drug Screen. Data for the mgt1 strain (AID 153); conditions: S. cerevisiae mgt1 mutant growth inhibition, stronger effect = higher value
# Outline: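 mgt1 strain exposed; growth vs vehicle control recorded as inhibition.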
# [10] = NCI Yeast Anticancer Drug Screen. Data for the rad50 strain (AID 155);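 further: 0% = growth of vehicle-only cultures of the same strain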; conditions: S. cerevisiae rad50 strain growth inhibition, stronger effect = higher value
# Outline: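 DNA repair mutant yeast, compound exposure, growth read-out; inhibition is taken relative to vehicle.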
# [11] = NCI Yeast Anticancer Drug Screen. Data for the mec2-1 strain (AID 157); conditions: S. cerevisiae mec2-1 strain, stronger effect = higher value
# Outline: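 Vehicle-treated cultures served as reference for growth inhibition of compound-exposed mec2-1 yeast.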
# [12] = NCI Yeast Anticancer Drug Screen. Data for the rad14 strain (AID 159);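 further: 0% = growth of vehicle-treated control cultures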; conditions: S. cerevisiae rad14 strain growth inhibition, stronger effect = higher value
# Outline: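 DNA repair-defective yeast, compound-exposed; % growth inhibition derived by comparison with vehicle-treated controls.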
# [13] = NCI Yeast Anticancer Drug Screen. Data for the sgs1 mgt1 strain (AID 161);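 further: 0% = growth of cultures given vehicle only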; conditions: S. cerevisiae sgs1 mgt1 strain, stronger effect = higher value
# Outline: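 Mutant yeast exposed to compound; growth scored against vehicle-only wells.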
# [14] = NCI Yeast Anticancer Drug Screen. Data for the CLN2oe strain (AID 163);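 further: 0% = growth of vehicle-only control cultures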; conditions: S. cerevisiae CLN2oe strain, stronger effect = higher value
# Outline: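 Inhibition relative to vehicle-treated yeast is reported. Cells: strain with genetic alteration in cell-cycle control, grown with compound.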
# [15] = NCI Yeast Anticancer Drug Screen. Data for the cln2 rad14 strain (AID 165);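 further: 0% = growth equal to vehicle treated cultures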; conditions: S. cerevisiae cln2 rad14 strain, stronger effect = higher value
# Outline: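 Each compound was tested on cln2 rad14 yeast. Inhibition of growth was calculated against vehicle-exposed controls.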
# [16] = NCI Yeast Anticancer Drug Screen. Data for the bub3 strain (AID 167); conditions: S. cerevisiae bub3 mutant strain, stronger effect = higher value
# Outline: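 In this screen, a yeast mutant lacking normal mitotic checkpoint function is challenged with compound. Relative growth versus vehicle gives the inhibition value.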
# [17] = at 5.0 µM (retest, dose inferred, filed as 0.5)
# [18] = at 50.0 µM (retest, dose inferred, filed as 5.0)
smiles,measurement,setting,value
O=C(NCCCCN(CCCNC(=O)C(F)(F)F)Cc1ccccc1)C(F)(F)F,growth inhibition,[1]; at 1.2 µM,-4%
same,growth inhibition,[1]; at 3.7 µM,-6%
same,growth inhibition,[1]; at 11.0 µM,2%
same,growth inhibition,[1]; at 33.0 µM,-12%
same,growth inhibition,[1]; at 100.0 µM,-12%
same,growth inhibition,[2]; at 1.2 µM,22%
same,growth inhibition,[2]; at 3.7 µM,33%
same,growth inhibition,[2]; at 11.0 µM,32%
same,growth inhibition,[2]; at 33.0 µM,26%
same,growth inhibition,[2]; at 100.0 µM,7%
same,growth inhibition,[3]; at 1.2 µM,40%
same,growth inhibition,[3]; at 3.7 µM,41%
same,growth inhibition,[3]; at 11.0 µM,44%
same,growth inhibition,[3]; at 33.0 µM,15%
same,growth inhibition,[3]; at 100.0 µM,36%
same,growth inhibition,[4]; [17],19%
same,growth inhibition,[4]; [18],24%
same,growth inhibition,[4]; at 50.0 µM,-63%
same,growth inhibition,[5]; at 1.2 µM,13%
same,growth inhibition,[5]; at 3.7 µM,12%
same,growth inhibition,[5]; at 11.0 µM,21%
same,growth inhibition,[5]; at 33.0 µM,14%
same,growth inhibition,[5]; at 100.0 µM,-7%
CCN(CC)CCNc1ccc2nc(C)n3c4ccc(O)cc4c(=O)c1c23,growth inhibition,[6]; at 1.2 µM,40%
same,growth inhibition,[6]; at 3.7 µM,74% (active)
same,growth inhibition,[6]; at 11.0 µM,89% (active)
same,growth inhibition,[6]; at 33.0 µM,91% (active)
same,growth inhibition,[6]; at 100.0 µM,93% (active)
same,growth inhibition,[7]; at 1.2 µM,-2%
same,growth inhibition,[7]; at 3.7 µM,-4%
same,growth inhibition,[7]; at 11.0 µM,-2%
same,growth inhibition,[7]; at 33.0 µM,0%
same,growth inhibition,[7]; at 100.0 µM,2%
same,growth inhibition,[8]; at 1.2 µM,5%
same,growth inhibition,[8]; at 3.7 µM,15%
same,growth inhibition,[8]; at 11.0 µM,24%
same,growth inhibition,[8]; at 33.0 µM,38%
same,growth inhibition,[8]; at 100.0 µM,39%
same,growth inhibition,[9]; at 1.2 µM,3%
same,growth inhibition,[9]; at 3.7 µM,0%
same,growth inhibition,[9]; at 11.0 µM,3%
same,growth inhibition,[9]; at 33.0 µM,1%
same,growth inhibition,[9]; at 100.0 µM,2%
same,growth inhibition,[10]; at 1.2 µM,42%
same,growth inhibition,[10]; at 3.7 µM,73% (active)
same,growth inhibition,[10]; [17],91% (active)
same,growth inhibition,[10]; at 11.0 µM,84% (active)
same,growth inhibition,[10]; at 33.0 µM,91% (active)
same,growth inhibition,[10]; [18],91% (active)
same,growth inhibition,[10]; at 50.0 µM,-0.45%
same,growth inhibition,[10]; at 100.0 µM,92% (active)
same,growth inhibition,[11]; at 1.2 µM,-1%
same,growth inhibition,[11]; at 3.7 µM,10%
same,growth inhibition,[11]; [17],15%
same,growth inhibition,[11]; at 11.0 µM,3%
same,growth inhibition,[11]; at 33.0 µM,14%
same,growth inhibition,[11]; [18],15%
same,growth inhibition,[11]; at 50.0 µM,26.9%
same,growth inhibition,[11]; at 100.0 µM,28%
same,growth inhibition,[12]; at 1.2 µM,-1%
same,growth inhibition,[12]; at 3.7 µM,2%
same,growth inhibition,[12]; at 11.0 µM,3%
same,growth inhibition,[12]; at 33.0 µM,8%
same,growth inhibition,[12]; at 100.0 µM,13%
same,growth inhibition,[13]; [17],18%
same,growth inhibition,[13]; [18],18%
same,growth inhibition,[13]; at 50.0 µM,0.15%
same,growth inhibition,[14]; at 1.2 µM,-1%
same,growth inhibition,[14]; at 3.7 µM,2%
same,growth inhibition,[14]; at 11.0 µM,-1%
same,growth inhibition,[14]; at 33.0 µM,3%
same,growth inhibition,[14]; at 100.0 µM,-2%
same,growth inhibition,[15]; [17],28%
same,growth inhibition,[15]; [18],28%
same,growth inhibition,[15]; at 50.0 µM,18.6%
same,growth inhibition,[16]; at 1.2 µM,-3%
same,growth inhibition,[16]; at 3.7 µM,-19%
same,growth inhibition,[16]; [17],39%
same,growth inhibition,[16]; at 11.0 µM,-1%
same,growth inhibition,[16]; at 33.0 µM,-5%
same,growth inhibition,[16]; [18],39%
same,growth inhibition,[16]; at 50.0 µM,-3.85%
same,growth inhibition,[16]; at 100.0 µM,3%
same,growth inhibition,[1]; at 1.2 µM,0%
same,growth inhibition,[1]; at 3.7 µM,1%
same,growth inhibition,[1]; at 11.0 µM,0%
same,growth inhibition,[1]; at 33.0 µM,1%
same,growth inhibition,[1]; at 100.0 µM,5%
same,growth inhibition,[2]; at 1.2 µM,2%
same,growth inhibition,[2]; at 3.7 µM,3%
same,growth inhibition,[2]; at 11.0 µM,-6%
same,growth inhibition,[2]; at 33.0 µM,2%
same,growth inhibition,[2]; at 100.0 µM,22%
same,growth inhibition,[3]; at 1.2 µM,0%
same,growth inhibition,[3]; at 3.7 µM,-1%
same,growth inhibition,[3]; at 11.0 µM,1%
same,growth inhibition,[3]; at 33.0 µM,4%
same,growth inhibition,[3]; at 100.0 µM,5%
same,growth inhibition,[4]; [17],6%
same,growth inhibition,[4]; [18],6%
same,growth inhibition,[4]; at 50.0 µM,78.4% (active)
same,growth inhibition,[5]; at 1.2 µM,0%
same,growth inhibition,[5]; at 3.7 µM,0%
same,growth inhibition,[5]; at 11.0 µM,-4%
same,growth inhibition,[5]; at 33.0 µM,-13%
same,growth inhibition,[5]; at 100.0 µM,-22%
